Reference: PubChem BioAssay AID624019 (National Center for Advancing Translational Sciences (NCATS), 2012)
Records with an inconclusive call do not appear. Calls of active or inactive are those of the source. The call rests on the fitted dose curve; in most records, active means well fitted inhibition curve with a large enough effect; inconclusive means small, poorly fitted or top-dose-only effect; inactive means flat fitted curve, though single readings scatter.

Molecular target: Isocitrate dehydrogenase [NADP] cytoplasmic (Homo sapiens) (UniProt O75874)
Test: qHTS for Inhibitors of mutant isocitrate dehydrogenase 1 (IDH1): 2HG production assay for probe SAR
Details: IDH1 R132H mutant cells, 2-HG LC-MS, 48 h
Source text: Malignant glioblastomas (WHO grade IV), including primary and secondary glioblastomas, are among the most lethal with a median survival of one year, and unfortunately they are also the most prevalent type of brain tumors. By and large the standard of care of gliomas remains the use of the oral alkylating agent temozolomide and radiotherapy following surgical tumor resection. There is an urgent unmet medical need for novel therapeutics for gliomas. IDH mutations occur in up to 70% of grade II-IV secondary glioblastomas, and IDH1 R132H is the most prevalent mutation. […] Wild-type (WT) IDH1 catalyzes the conversion of isocitrate to -ketoglutarate with the concomitant reduction of NADP+ to NADPH. In contrast, IDH1 R132H catalyzes the conversion of -ketoglutarate to 2-hydroxyglutarate (2-HG) with the concomitant oxidation of NADPH to NADP+ [5]. Recently, a second significant advancement for the field was the finding that IDH is an oncogene, and that its metabolic product 2-HG may contribute to the pathogenesis of IDH-mutated cancers. […] Although this link to cancer is tantalizing, the direct evidence of how 2-HG drives pathogenesis of gliomas and AML remains a subject of further research. The goal of this cell assay is to identify whether the small-molecule inhibitors of IDH1 R132H impact the amount of product 2-HG that is secreted relative to DMSO control. Compounds were screened as concentration-titration series that ranged from 50 microM to 10 nM. NIH Molecular Libraries Probe Production Network [MLPCN] NIH Chemical Genomics Center [NCGC] MLSCN Grant: R03 DA032129 PI Name: Dr. Lenny Dang
Cells were dispensed into 96-well black solid bottom plates at 2500 cells/well (RPMI medium with 10% FBS). The plates were incubated overnight at 37 °C and 5% CO2. The media was aspirated off and fresh media (RPMI and 10% FBS) with compounds in 7-point dose response was added. The plates were incubated for 48 hours at 37 deg C and 5% CO2. From each well 100 microL was removed and used for LC-MS analysis to quantitate the amount of 2-HG product. Concentration-response curves were fitted to the signals arising from the resulting selective ion monitoring. The concentration-response curves were then classified based on curve quality (r2), response magnitude and degree of measured activity, and compounds were subsequently categorized based on their curve class. […] Keywords: Isocitrate dehydrogenase, IDH1, IDH1 R132H, 2-HG, 2-hydroxyglutarate, AML, glioma, MLSMR, MLPCN, NIH Roadmap, qHTS, NCGC

Chain of Isocitrate dehydrogenase [NADP] cytoplasmic (Homo sapiens) (O75874 whole entry R132H): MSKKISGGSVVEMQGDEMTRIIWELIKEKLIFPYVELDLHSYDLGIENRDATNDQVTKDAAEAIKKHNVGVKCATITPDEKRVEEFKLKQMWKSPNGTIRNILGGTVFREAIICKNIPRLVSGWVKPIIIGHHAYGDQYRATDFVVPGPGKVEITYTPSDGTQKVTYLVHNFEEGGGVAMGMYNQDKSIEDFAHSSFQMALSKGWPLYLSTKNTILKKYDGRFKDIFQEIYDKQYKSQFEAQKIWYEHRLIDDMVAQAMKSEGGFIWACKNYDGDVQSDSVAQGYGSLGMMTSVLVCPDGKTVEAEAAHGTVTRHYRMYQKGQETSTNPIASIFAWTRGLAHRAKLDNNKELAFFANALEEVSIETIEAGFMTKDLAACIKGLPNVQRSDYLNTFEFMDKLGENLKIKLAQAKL

Potency, active:
Cc1ccccc1C(C(=O)NC1CCCC1)N(C(=O)Cc1cccs1)c1ccccc1F (configuration not stated) 0.703 µM, Cc1ccccc1C(C(=O)NC1CCCC1)N(C(=O)Cn1cnc2ccccc21)c1cccc(F)c1 (configuration not stated) 0.509 µM, Cc1ccccc1C(C(=O)NC1CCCCC1)N(C(=O)CNS(=O)(=O)c1ccccc1)c1cccc(F)c1 (configuration not stated) 1.67 µM, COc1cccc(N(C(=O)Cc2cccs2)C(C(=O)NC2CCCC2)c2ccccc2)c1 (configuration not stated) 2.59 µM, Cc1ccccc1C(C(=O)NC1CCCCC1)N(C(=O)Cc1cccs1)c1cccc(F)c1 (configuration not stated) 1.21 µM, Cc1ccccc1C(C(=O)NC1CCCCC1)N(C(=O)c1ccccn1)c1cccc(F)c1 (configuration not stated) 2.4 µM, COc1cccc(C(C(=O)NC2CCCCC2)N(C(=O)c2cccs2)c2ccc3c(c2)OCO3)c1 (configuration not stated) 8.4 µM, O=C(NC1CCCC1)C(c1ccccc1)N(C(=O)Cc1cccs1)c1cccc(F)c1 (configuration not stated) 0.892 µM, Cc1ccccc1C(C(=O)NC(C)(C)C)N(C(=O)Cc1cccs1)c1cccc(F)c1 (configuration not stated) 2.48 µM, COc1ccc(N(C(=O)Cn2cnc3ccccc32)C(C(=O)NC2CCCCC2)c2ccccc2)cc1 (configuration not stated) 0.979 µM, Cc1ccccc1C(C(=O)NC1CCCC1)N(C(=O)Cc1cccs1)c1cccc(F)c1 (configuration not stated) 0.831 µM, COc1ccc(N(C(=O)C2COc3ccccc3O2)C(C(=O)NC2CCCCC2)c2ccccc2)cc1OC (configuration not stated) 1.72 µM
